Measurements from PubChem BioAssay (EPA / NIEHS).
Activity calls are given as the source filed them. How the source made its calls: active means hit-call score of the fitted dose curve at least 0.9, where 1 is the maximum; inactive means score below 0.9.

How the values were obtained:
[1] = ATG_E_Box_CIS: Attagene CIS-FACTORIAL HepG2 Assay for human Enhancer Box (E-box) (AID 2282936); conditions: HepG2 E-box cis-reporter transcription, actives raise or lower the signal
Procedure, shortened: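 Transiently transfected HepG2, endogenous TF-driven reporters, 24 h dosing. Readout: RT-PCR plus capillary electrophoresis of fluorescent reporter fragments. Gain or loss of signal fitted bidirectionally against DMSO baseline.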

[2] = ATG_M_61_CIS: Attagene CIS-FACTORIAL HepG2 Assay for M61 Transcription Factor (Internal Marker) (AID 2282937); conditions: HepG2 Attagene CIS-FACTORIAL M61 internal marker reporter; actives raise or lower the signal
Procedure, shortened: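 Multiplexed reporter mRNA assay, HepG2 human hepatoma cells, 24 h treatment. Signal: FAM-labelled, HpaI-digested RT-PCR fragments by CE. Fit: bidirectional, baseline DMSO.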

[3] = ATG_EGR_CIS: Attagene CIS-FACTORIAL HepG2 Assay for human Early Growth Response 1 (EGR1) (AID 2282938); conditions: HepG2 Attagene CIS-FACTORIAL EGR reporter mRNA; actives raise or lower the signal
Procedure, shortened: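 Multiplexed cis-reporter system in human hepatoma HepG2 cells, transiently transfected. Cells are dosed for 24 h; reporter transcripts are amplified, fluorescently tagged and sized by capillary electrophoresis, with DMSO as negative control.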

[4] = ATG_Ets_CIS: Attagene CIS-FACTORIAL HepG2 Assay for human Erythroblast Transformation Specific (ETS) (AID 2282941); conditions: HepG2 ETS cis-reporter transcription, actives raise or lower the signal
Procedure, shortened: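 Endogenous transcription factor activity read as reporter mRNA via RT-PCR and capillary electrophoresis, with gain or loss fitted bidirectionally against DMSO. Human HepG2 liver cells, transiently transfected CIS reporter constructs, 24 h exposure.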

[5] = target: Hepatocyte nuclear factor 3-beta (Homo sapiens) (UniProt Q9Y261); experiment: ATG_FoxA2_CIS: Attagene CIS-FACTORIAL HepG2 Assay for human Forkhead box A2 (FOXA2) (AID 2282942); conditions: HepG2 cis-reporter transcription factor activity, 24 h; actives raise or lower the signal
Chain of Hepatocyte nuclear factor 3-beta (Homo sapiens) (Q9Y261 whole entry, looked up): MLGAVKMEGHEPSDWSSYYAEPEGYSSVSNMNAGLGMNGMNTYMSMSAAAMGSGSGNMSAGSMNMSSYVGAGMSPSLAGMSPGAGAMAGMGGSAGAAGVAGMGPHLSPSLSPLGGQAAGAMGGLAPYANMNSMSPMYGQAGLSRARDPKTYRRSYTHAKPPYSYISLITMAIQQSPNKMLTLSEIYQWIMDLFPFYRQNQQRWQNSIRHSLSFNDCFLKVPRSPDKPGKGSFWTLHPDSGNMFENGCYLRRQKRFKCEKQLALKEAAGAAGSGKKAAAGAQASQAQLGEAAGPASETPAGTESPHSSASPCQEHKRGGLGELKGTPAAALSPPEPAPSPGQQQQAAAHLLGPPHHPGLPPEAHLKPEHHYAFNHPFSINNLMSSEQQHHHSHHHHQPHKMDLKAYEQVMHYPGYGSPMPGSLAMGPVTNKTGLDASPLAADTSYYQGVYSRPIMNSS
Procedure, shortened: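 Multiplexed cis-element reporter assay in transiently transfected HepG2. Twenty-four hours post-dosing, RNA was reverse-transcribed, amplified, FAM-labelled, HpaI-digested and separated by CE. Activity gain or loss relative to DMSO.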

[6] = ATG_FoxO_CIS: Attagene CIS-FACTORIAL HepG2 Assay for human Forkhead box O (FoxO) (AID 2282943); conditions: HepG2 Attagene cis-reporter, FoxO element, mRNA; actives raise or lower the signal
Procedure, shortened: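 HepG2 cells transiently transfected with cis-element-driven reporter units report endogenous FoxO activity. After 24 h chemical exposure, reporter mRNA quantified by RT-PCR, fluorescent labeling, HpaI digestion and capillary electrophoresis; bidirectional fit versus DMSO.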

[7] = ATG_GATA_CIS: Attagene CIS-FACTORIAL HepG2 Assay for human GATA Binding Protein (AID 2282944); conditions: HepG2 GATA cis-element reporter, Attagene multiplex mRNA; actives raise or lower the signal
Procedure, shortened: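 DMSO serves as negative control and baseline for bidirectional fitting of reporter mRNA changes. HepG2 cells bearing transiently transfected cis-promoter reporters were exposed 24 h; transcripts detected via RT-PCR and capillary electrophoresis.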

[8] = ATG_GLI_CIS: Attagene CIS-FACTORIAL HepG2 Assay for human Zinc Finger Protein GLI1 (AID 2282945); conditions: HepG2, Attagene cis-factorial reporter mRNA, GLI element; actives raise or lower the signal
Procedure, shortened: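 Transiently transfected HepG2 cells report endogenous transcription factor activity via cis-element-driven reporter units. After 24 h compound exposure, reporter mRNA was measured by RT-PCR with capillary electrophoresis; bidirectional fitting against DMSO baseline.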

[9] = target: Bile acid receptor (Homo sapiens) (UniProt Q96RI1); experiment: ATG_IR1_CIS: Attagene CIS-FACTORIAL HepG2 Assay for human Nuclear Receptor Subfamily 1 Group H Member 4 (NR1H4), IR1 submotif (AID 2282946); conditions: IR1 reporter transcription, actives raise or lower the signal
Chain of Bile acid receptor (Homo sapiens) (Q96RI1 whole entry, looked up): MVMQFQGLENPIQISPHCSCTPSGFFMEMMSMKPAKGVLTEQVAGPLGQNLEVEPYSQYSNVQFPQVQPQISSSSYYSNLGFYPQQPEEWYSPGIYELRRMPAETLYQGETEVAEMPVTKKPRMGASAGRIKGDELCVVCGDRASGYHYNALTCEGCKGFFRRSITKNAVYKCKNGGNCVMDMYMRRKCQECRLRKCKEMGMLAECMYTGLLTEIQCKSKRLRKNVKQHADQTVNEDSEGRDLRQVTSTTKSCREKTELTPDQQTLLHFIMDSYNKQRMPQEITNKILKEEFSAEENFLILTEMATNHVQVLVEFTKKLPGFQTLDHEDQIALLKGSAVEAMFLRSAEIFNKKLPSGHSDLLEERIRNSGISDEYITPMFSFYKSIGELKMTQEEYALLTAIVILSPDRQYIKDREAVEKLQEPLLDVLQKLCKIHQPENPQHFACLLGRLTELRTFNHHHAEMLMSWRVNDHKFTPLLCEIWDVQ
Procedure, shortened: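 Fluorescence of capillary-separated, HpaI-digested RT-PCR reporter products gave IR1-element mRNA induction in HepG2 cells 24 h after dosing. Endogenous transcription factors drove the cis-regulated reporters; activity was fitted bidirectionally against DMSO.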

[10] = ATG_ISRE_CIS: Attagene CIS-FACTORIAL HepG2 Assay for human Interferon Regulatory Factor 1 (IRF1) binding to an Interferon-Stimulated Response Element (ISRE) (AID 2282948); conditions: HepG2 ISRE cis-reporter (Attagene), mRNA transcription readout; actives raise or lower the signal
Procedure, shortened: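 Endogenous transcription factor activity read as reporter transcript abundance via RT-PCR and capillary electrophoresis. HepG2 cells transiently transfected, 24 h chemical exposure. Gain or loss fitted against DMSO baseline.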

[11] = ATG_M_32_CIS: Attagene CIS-FACTORIAL HepG2 Assay for M32 Transcription Factor (Internal Marker) (AID 2282949); conditions: HepG2 Attagene cis-factorial M32 reporter, mRNA; actives raise or lower the signal;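 further: background control marker of the multiplexed CIS panel rather than a real target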
Procedure, shortened: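 Using DMSO as baseline, bidirectional curve fits were applied to reporter mRNA signals. These came from transiently transfected HepG2 cells exposed for 24 h, with RNA analysed by RT-PCR, FAM primer extension, HpaI digestion and CE.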

[12] = ATG_M_06_CIS: Attagene CIS-FACTORIAL HepG2 Assay for M06 Transcription Factor (Internal Marker) (AID 2282950); conditions: HepG2 Attagene CIS-FACTORIAL M06 internal marker reporter; actives raise or lower the signal
Procedure, shortened: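 Fluorescence-labelled RT-PCR products from cis-promoter reporter units, cut with HpaI and resolved by capillary electrophoresis, give the signal. Cells are human HepG2, dosed for 24 h. Serves as background control, fitted relative to DMSO.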

[13] = target: Hypoxia-inducible factor 1-alpha (Homo sapiens) (UniProt Q16665); experiment: ATG_HIF1a_CIS: Attagene CIS-FACTORIAL HepG2 Assay for human Hypoxia Inducible Factor 1 (HIF1A) (AID 2282951); conditions: HepG2 Attagene cis-factorial HIF1a reporter transcription; actives raise or lower the signal
Chain of Hypoxia-inducible factor 1-alpha (Homo sapiens) (Q16665 whole entry, looked up): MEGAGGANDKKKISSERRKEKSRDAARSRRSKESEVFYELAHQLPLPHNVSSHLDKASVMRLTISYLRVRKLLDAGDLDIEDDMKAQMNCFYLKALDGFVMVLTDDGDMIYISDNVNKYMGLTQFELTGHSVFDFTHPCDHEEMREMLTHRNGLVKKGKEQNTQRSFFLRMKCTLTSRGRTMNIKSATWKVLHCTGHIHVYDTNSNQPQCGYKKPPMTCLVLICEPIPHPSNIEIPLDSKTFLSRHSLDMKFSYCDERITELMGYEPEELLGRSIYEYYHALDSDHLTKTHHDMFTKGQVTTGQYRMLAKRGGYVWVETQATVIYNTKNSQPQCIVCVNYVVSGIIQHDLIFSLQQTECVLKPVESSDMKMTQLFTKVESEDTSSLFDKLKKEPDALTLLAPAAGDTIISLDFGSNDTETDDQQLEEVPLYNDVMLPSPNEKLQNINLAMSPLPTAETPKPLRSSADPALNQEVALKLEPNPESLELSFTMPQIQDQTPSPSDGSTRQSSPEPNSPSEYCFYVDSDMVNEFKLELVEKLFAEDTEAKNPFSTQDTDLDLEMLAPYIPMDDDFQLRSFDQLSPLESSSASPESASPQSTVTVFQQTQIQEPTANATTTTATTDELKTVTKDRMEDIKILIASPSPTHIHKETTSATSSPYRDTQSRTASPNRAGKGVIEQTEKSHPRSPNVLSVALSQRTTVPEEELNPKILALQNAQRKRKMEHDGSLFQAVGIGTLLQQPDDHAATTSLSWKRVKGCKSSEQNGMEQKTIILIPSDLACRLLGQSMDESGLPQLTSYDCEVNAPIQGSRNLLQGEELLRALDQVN
Procedure, shortened: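 Cis-element reporter constructs were transiently transfected into HepG2 cells, which were treated for 24 h; reporter RNA was reverse-transcribed, amplified, labelled and resolved by capillary electrophoresis.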

[14] = target: Hepatocyte nuclear factor 6 (Homo sapiens) (UniProt Q9UBC0); experiment: ATG_HNF6_CIS: Attagene CIS-FACTORIAL HepG2 Assay for human Hepatocyte Nuclear Factor 6 (HNF6) (AID 2282952); conditions: HepG2 Attagene cis-factorial HNF6 reporter transcription; actives raise or lower the signal
Chain of Hepatocyte nuclear factor 6 (Homo sapiens) (Q9UBC0 whole entry, looked up, the tested form may be a part): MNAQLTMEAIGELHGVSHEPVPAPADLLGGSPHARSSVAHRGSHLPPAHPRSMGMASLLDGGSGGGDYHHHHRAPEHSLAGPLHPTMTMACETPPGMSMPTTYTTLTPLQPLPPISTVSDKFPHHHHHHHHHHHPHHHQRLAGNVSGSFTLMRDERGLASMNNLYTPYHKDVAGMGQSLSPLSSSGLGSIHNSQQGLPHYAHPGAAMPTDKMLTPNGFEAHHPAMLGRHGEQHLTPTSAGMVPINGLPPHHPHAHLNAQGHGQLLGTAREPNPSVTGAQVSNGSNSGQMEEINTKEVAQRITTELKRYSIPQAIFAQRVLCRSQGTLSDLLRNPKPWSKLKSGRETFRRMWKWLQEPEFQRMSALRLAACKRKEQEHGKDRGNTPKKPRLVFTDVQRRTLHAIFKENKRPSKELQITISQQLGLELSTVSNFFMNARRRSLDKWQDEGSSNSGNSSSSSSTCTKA
Procedure, shortened: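 Readout: fluorescent reporter-transcript fragments resolved by capillary electrophoresis after RT-PCR, reflecting endogenous factor activity in transfected HepG2. Exposure 24 h. Gain or loss of signal fitted bidirectionally against DMSO.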

[15] = target: Heat shock factor protein 1 (Homo sapiens) (UniProt Q00613); experiment: ATG_HSE_CIS: Attagene CIS-FACTORIAL HepG2 Assay for human Heat Shock Transcription Factor 1 (HSE) (AID 2282953); conditions: HepG2 HSE cis-reporter, Attagene RNA transcription; actives raise or lower the signal
Chain of Heat shock factor protein 1 (Homo sapiens) (Q00613 whole entry, looked up): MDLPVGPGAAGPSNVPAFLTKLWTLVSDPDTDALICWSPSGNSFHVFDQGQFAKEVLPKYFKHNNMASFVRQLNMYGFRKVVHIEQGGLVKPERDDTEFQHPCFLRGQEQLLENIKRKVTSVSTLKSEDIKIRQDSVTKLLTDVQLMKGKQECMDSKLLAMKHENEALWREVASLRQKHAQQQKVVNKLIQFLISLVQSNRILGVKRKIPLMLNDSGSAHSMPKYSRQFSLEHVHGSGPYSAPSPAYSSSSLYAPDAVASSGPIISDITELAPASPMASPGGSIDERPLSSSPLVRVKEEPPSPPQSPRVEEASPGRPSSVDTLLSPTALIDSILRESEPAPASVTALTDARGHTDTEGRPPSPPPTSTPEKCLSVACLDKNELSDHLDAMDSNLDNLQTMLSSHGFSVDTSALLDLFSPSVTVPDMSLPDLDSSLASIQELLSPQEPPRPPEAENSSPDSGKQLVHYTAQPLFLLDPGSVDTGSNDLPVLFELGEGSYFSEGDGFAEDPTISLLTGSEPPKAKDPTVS
Procedure, shortened: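 After a 24 h incubation with test chemical, transfected HepG2 cells were harvested for RNA; reporter transcripts were measured by RT-PCR and capillary electrophoresis. Values reflect gain or loss of signal relative to DMSO.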

[16] = ATG_MRE_CIS: Attagene CIS-FACTORIAL HepG2 Assay for human Metal Responsive Element (MRE) (AID 2282954); conditions: HepG2 MRE cis-reporter transcription, Attagene multiplex; actives raise or lower the signal
Procedure, shortened: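 RT-PCR/capillary electrophoresis readout of reporter mRNA, 24 h post-dosing, in HepG2 cells transfected with multiplexed cis-regulated reporter constructs. Gain or loss of signal fitted bidirectionally against DMSO baseline.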

[17] = ATG_M_19_CIS: Attagene CIS-FACTORIAL HepG2 Assay for M19 Transcription Factor (Internal Marker) (AID 2282939); conditions: HepG2 Attagene CIS-FACTORIAL M19 internal marker reporter; actives raise or lower the signal
Procedure, shortened: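 Following a 24 h exposure, RNA from transfected HepG2 cells was reverse-transcribed, PCR-amplified with reporter-specific primers, end-labelled with 6-FAM and HpaI-digested before capillary separation. Values represent gain or loss versus DMSO.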

[18] = ATG_GRE_CIS: Attagene CIS-FACTORIAL HepG2 Assay for human Glucocorticoid Response Elements (GRE) (AID 2282947); conditions: HepG2 GRE cis-reporter, Attagene multiplex mRNA; actives raise or lower the signal
Procedure, shortened: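 Read-out: fluorescent reporter-transcript fragments separated by capillary electrophoresis after RT-PCR. Transiently transfected HepG2 cells carrying cis-element-driven reporter units were dosed for 24 h; gain or loss of signal fitted against DMSO control.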

[19] = ATG_PBREM_CIS: Attagene CIS-FACTORIAL HepG2 Assay for human Phenobarbital-responsive Enhancer Module (PBREM) (AID 2282955); conditions: HepG2 PBREM cis-reporter, Attagene multiplexed transcription; actives raise or lower the signal
Procedure, shortened: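 Multiplexed cis-reporter readout in human hepatoma HepG2 cells; PBREM-regulated transcript quantified after 24 h exposure by fluorescent RT-PCR fragment analysis. Signal changes up or down fitted relative to DMSO.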

[20] = ATG_ERE_CIS: Attagene CIS-FACTORIAL HepG2 Assay for Estrogen Response Element (ERE) (AID 2282940); conditions: HepG2 ERE cis-reporter, Attagene RNA transcript; actives raise or lower the signal
Procedure, shortened: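 HepG2, transient cis-reporter units, 24 h exposure. RNA isolated, oligo(dT) RT, reporter-specific PCR, FAM extension, HpaI cut, CE detection. Gain/loss-of-signal vs DMSO.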

Measured: AC50

CC(=O)Nc1ccc(C(=O)CCl)cc1
active: [1] 20.6 µM | [9] 33.4 µM | [10] 6.86 µM | [16] 16.1 µM
inactive: [2] | [3] | [4] | [5] | [6] | [7] | [8] | [11] | [12] | [13] | [14] | [15]

C1CCOC1
inactive: [1] | [2] | [3] | [17] | [4] | [5] | [7] | [9] | [18] | [10] | [11] | [12] | [13] | [14] | [15] | [16] | [19]

CC(C)(N=C=O)c1cccc(C(C)(C)N=C=O)c1
inactive: [1] | [2] | [3] | [4] | [5] | [6] | [7] | [8] | [18] | [10] | [11] | [12] | [13] | [14] | [15] | [16] | [19]

COC(=O)c1cccnc1
inactive: [1] | [2] | [3] | [17] | [4] | [5] | [7] | [8] | [18] | [10] | [11] | [12] | [13] | [14] | [15] | [16]

CCc1ccc(O)c(OC)c1
inactive: [1] | [2] | [3] | [4] | [5] | [6] | [7] | [8] | [9] | [18] | [10] | [11] | [12] | [13] | [14] | [15] | [16]

CCCC[P+](CCCC)(CCCC)CCCC
inactive: [1] | [2] | [3] | [17] | [4] | [5] | [7] | [9] | [18] | [10] | [11] | [12] | [13] | [14] | [15] | [16] | [19]

CC(=O)CC(=O)Nc1ccc(C)cc1C
inactive: [1] | [2] | [3] | [4] | [5] | [6] | [7] | [8] | [9] | [18] | [10] | [11] | [12] | [13] | [14] | [16] | [19]

CN(C)C(=O)Nc1ccc(Oc2ccc(Cl)cc2)cc1
active: [15] 181 µM
inactive: [1] | [2] | [3] | [4] | [5] | [6] | [7] | [8] | [10] | [11] | [12] | [13] | [14] | [16] | [19]

CC(C)(C)C1=CC(=O)C(C(C)(C)C)=CC1=O
inactive: [1] | [2] | [5] | [9] | [11] | [12]
active: [3] 50 µM | [4] 36.6 µM | [6] 50 µM | [7] 68.3 µM | [8] 81.7 µM | [18] 50 µM | [10] 71.2 µM | [13] 33.3 µM | [14] 78.1 µM | [15] 97.3 µM | [16] 50 µM

CCCCN(CCCC)C(=O)N(CCCC)CCCC
active: [9] 24.5 µM | [18] 48.3 µM | [13] 54.8 µM | [14] 53.7 µM | [15] 52.2 µM | [16] 8.86 µM | [19] 58.9 µM
inactive: [1] | [2] | [3] | [17] | [4] | [5] | [7] | [10] | [11] | [12]

CCOc1ccc(NC(=O)CC(C)O)cc1 (stereo not given)
inactive: [1] | [2] | [3] | [4] | [5] | [6] | [7] | [8] | [9] | [10] | [12] | [13] | [14] | [15] | [16]

Cc1c(OCC(F)(F)F)ccnc1CS(=O)c1nc2ccccc2[nH]1 (stereo not given)
active: [3] 27.8 µM | [16] 73.1 µM
inactive: [1] | [2] | [4] | [5] | [6] | [7] | [8] | [9] | [18] | [10] | [11] | [12] | [14] | [19]

CCN(CCN)c1cccc(C)c1
inactive: [1] | [2] | [3] | [20] | [4] | [5] | [6] | [7] | [8] | [10] | [11] | [12] | [13] | [14] | [16] | [19]

CCC(C)=O
inactive: [1] | [2] | [3] | [17] | [4] | [5] | [7] | [9] | [18] | [10] | [11] | [12] | [13] | [14] | [15] | [16]
